PubChem BioAssay (NCATS)
Inconclusive results are not listed. A call without a number means that no potency is given here. Calls of active or inactive are those of the source. Unless noted, calls come from the whole dose curve; as a rule, active = well fitted curve in the direction sought with a large enough effect; inconclusive = small, poorly fitted or top-dose-only effect, or another doubt; inactive = no such curve, though single readings can be large; an effect the other way counts as inactive or inconclusive.

Legend:
[1] = biological target: Cytochrome P450 2D6 (Homo sapiens) (UniProt P10635); assay: Cytochrome P450 family 2 subfamily D member 6 (CYP2D6) small molecule antagonists: luciferase biochemical (cell-free) qHTS assay (AID 1645840; active = well fitted curve in the direction sought with a large enough effect in the repeat runs; an effect the other way counts as inactive or inconclusive; note: nearly all actives have a fitted effect of over 55% in size)
In short: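 P450-Glo CYP2D6 system: proluciferin substrate converted by enzyme to luciferin, read by luminescence proportional to activity. Enzyme-substrate mix with compound 10 min at room temperature, then NADPH regeneration 1 h before detection reagent.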

[2] = Primary qHTS for inhibitors of nuclear receptor binding SET domain protein 2 (NSD2) in an isogenic RCH-ACV NSD2 p.E1099K mutant (9B) (AID 1645876); note: nearly all actives have a fitted effect of over 70% in size
[3] = Primary qHTS for inhibitors of nuclear receptor binding SET domain protein 2 (NSD2) in an RCH-ACV wild type WT cells (2C) (AID 1645877); note: nearly all actives have a fitted effect of over 70% in size
Potency is the fitted concentration of half-maximal effect.

Chain of Cytochrome P450 2D6 (Homo sapiens) (P10635 whole entry, looked up): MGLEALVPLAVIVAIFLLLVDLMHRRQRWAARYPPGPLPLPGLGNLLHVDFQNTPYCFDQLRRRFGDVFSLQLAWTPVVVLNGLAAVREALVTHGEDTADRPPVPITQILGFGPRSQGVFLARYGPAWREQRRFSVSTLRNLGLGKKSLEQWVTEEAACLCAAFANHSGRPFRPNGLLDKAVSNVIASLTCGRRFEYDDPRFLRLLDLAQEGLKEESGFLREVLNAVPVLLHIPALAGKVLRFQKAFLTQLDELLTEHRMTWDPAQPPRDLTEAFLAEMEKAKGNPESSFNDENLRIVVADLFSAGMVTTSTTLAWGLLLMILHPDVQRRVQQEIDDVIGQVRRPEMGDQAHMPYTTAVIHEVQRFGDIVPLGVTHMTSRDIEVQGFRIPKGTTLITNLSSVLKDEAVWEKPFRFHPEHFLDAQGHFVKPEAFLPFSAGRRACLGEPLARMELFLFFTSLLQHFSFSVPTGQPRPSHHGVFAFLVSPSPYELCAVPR

Row | Compound | Potency [1] | Potency [2] | Potency [3]
1 | Clc1ccc2c(c1)Nc1ccccc1S2 | inactive | inactive | inactive
2 | COC(=O)c1ccc(NC(C)=O)cc1OC | inactive | inactive | inactive
3 | OC1(c2ccccc2)CCNCC1 | 27.5 µM (active) | inactive | inactive
4 | Cc1nc([N+](=O)[O-])cn1-c1ccc([N+](=O)[O-])cc1 | inactive | inactive | inactive
5 | OC1(c2ccc(Cl)cc2)CCNCC1 | 15.5 µM (active) | inactive | inactive
6 | O=C(O)Cn1c(=O)n(Cc2ccc(Br)cc2F)c(=O)c2ccc(Cl)cc21 | inactive | inactive | inactive
7 | Cc1cccc(N(C)C(=S)Oc2ccc3c(c2)CCC3)c1 | inactive | inactive | inactive
8 | Cc1[nH]cnc1-c1ccc(Cl)cc1 | 17.4 µM (active) | inactive | inactive
9 | COC(=O)[C@H]1[C@H]2C[C@@H]3c4[nH]c5cc(OC)ccc5c4CCN3C[C@H]2C[C@@H](OC(=O)/C=C/c2ccc(O)c(OC)c2)[C@@H]1OC | inactive | 4.73 µM (active) | 4.73 µM (active)
10 | COCCc1ccc(OCC2CO2)cc1 (configuration not stated) | inactive | inactive | inactive
11 | CCCCCCCCCCCCCCCC[N+](C)(C)Cc1ccccc1 | 0.195 µM (active) | 0.75 µM (active) | 0.668 µM (active)
12 | Cc1oc(=O)oc1COC(=O)[C@@H]1N2C(=O)[C@@H](NC(=O)[C@H](N)c3ccccc3)[C@H]2SC1(C)C | inactive | inactive | inactive
13 | Cc1onc(-c2c(Cl)cccc2Cl)c1C(=O)Cl | inactive | inactive | inactive
14 | CCCCCCCCCCCCCCCCCCNC(=O)OC1CCN(C(=O)OC[C@H](COC(=O)N(Cc2cccc[n+]2CC)C(=O)c2ccccc2OC)OC)CC1 | 17.4 µM (active) | 2.66 µM (active) | 2.66 µM (active)
